Shown are actives, neighbours in structure and some others; about 27% of the full set was active somewhere.
sEH inhibitor: soluble epoxide hydrolase (human) inhibition. P34913. recombinant human sEH enzymatic activity assay. inhibition, % at 2 µM. 91,000 compounds, 0.34% hits. AID 707; in the data active = inhibition above about 80%
Target sequence (P34913 whole entry, looked up): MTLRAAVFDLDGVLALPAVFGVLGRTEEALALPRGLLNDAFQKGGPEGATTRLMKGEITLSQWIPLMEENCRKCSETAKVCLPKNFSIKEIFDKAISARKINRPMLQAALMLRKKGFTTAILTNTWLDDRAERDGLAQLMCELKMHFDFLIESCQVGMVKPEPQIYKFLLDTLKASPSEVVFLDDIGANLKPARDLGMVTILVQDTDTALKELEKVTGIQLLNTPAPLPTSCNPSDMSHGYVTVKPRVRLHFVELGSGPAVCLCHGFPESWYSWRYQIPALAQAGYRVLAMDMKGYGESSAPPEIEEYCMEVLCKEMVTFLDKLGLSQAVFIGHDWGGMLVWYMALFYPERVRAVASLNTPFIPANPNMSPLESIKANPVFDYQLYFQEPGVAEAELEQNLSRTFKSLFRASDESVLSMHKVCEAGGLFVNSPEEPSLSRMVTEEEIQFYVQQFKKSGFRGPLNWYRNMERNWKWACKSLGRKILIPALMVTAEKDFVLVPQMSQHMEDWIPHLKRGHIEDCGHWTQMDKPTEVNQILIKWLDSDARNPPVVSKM
CYP2C19 inh: human CYP2C19 inhibition. P33261. CYP2C19 Supersomes, luciferin-H EGE luminescence, 30 min. inhibition, % at 5 µM. 96,000 compounds, 21% hits. AID 778;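 active = CYP2C19 inhibition above a set limit at 5 µM in the primary screen, cut at about 50% in these data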;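 also: plate controls were negative control wells for no effect and 2.5 mM tranylcypromine positive control for full effect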
CYP2C9 activ: CYP2C9 (human) activation; P11712; recombinant CYP2C9, luciferin-H conversion, luminescence; active compounds read high; factor 1 = untreated enzyme, 0 = blocked; activation factor at 5 µM; 96,000 compounds, 1.4% hits; AID 1024;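 active = activation factor of 2 or more for CYP2C9 at a 5 µM dose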;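 also: 0 = sulfaphenazole-blocked wells and 1 = vehicle-only wells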
CYP2C19 act: cytochrome P450 2C19 (human) activation | activation factor at 5 µM | recombinant CYP2C19, luciferin-H EGE luminescence; active compounds read high; 0 = fully inhibited enzyme, 1 = untreated enzyme | P33261 | AID 1025 | 96,000 tested, under 10 active;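 active = activation factor of at least 2 at 5 µM in the primary screen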;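 also: 0 = wells with 2.5 mM tranylcypromine and 1 = vehicle-only wells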
sEH activator: increases human soluble epoxide hydrolase activity | purified human sEH enzymatic activity, activator screen | activation, % at 2 µM | 91,000 compounds, 0.04% hits; in the data active = activation above about 37%
CYP2C9 inh: human CYP2C9 inhibition; 96,000 compounds, 20% hits; AID 777; inhibition, % at 5 µM; CYP2C9 Supersomes, luciferin-H conversion, luminescence;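 active = blocking of liver enzyme CYP2C9 beyond about 50% at 5 µM, limit read from the data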
Numbers without * were called inactive; / = no result shown.

SMILES	sEH inhibitor	CYP2C19 inh	CYP2C9 activ	CYP2C19 act	sEH activator	CYP2C9 inh
CCCCN(C)C(=O)CS(=O)(=O)Cc1nc(-c2cccc(OC)c2)oc1C	-10	40	0.7	0.6	10	28
CC1Cc2ccccc2N1C(=O)CCn1c(=O)oc2ccccc21 (centres undefined)	/	94*	0.2	0.1	/	77*
Cc1ccc(-c2nn(C)c(=O)c3ccccc23)cc1S(=O)(=O)N1CCOCC1	3	/	/	/	-3	/
CCCC(C(=O)NC1CCCC1)N(CCCN1CCOCC1)C(=O)c1snc(C(N)=O)c1N (centres undefined)	-3	7	1	0.9	7	2
Clc1cc(CSc2ccccc2)nc(-c2ccccc2)n1	/	45	0.5	0.6	/	53*
Cc1[nH]nc(-c2ccc(OCc3cnn(-c4ccccc4)c3)cc2O)c1Oc1ccccc1F	-8	-2	0.8	1	10	16
CCN(CC)S(=O)(=O)c1cc(C(=O)OC)ccc1Cl	-9	62*	1	0.4	8	4
O=S(=O)(Cc1ccccc1)N1CCN(C2Cc3ccccc3C2)CC1	0	4	1.2	1	-1	-21
O=C(c1ccco1)N1CCN(C(=O)c2nn3cccnc3c2Cl)CC1	5	-5	1.1	1.1	-6	-5
CCCCn1c(NC(=O)c2ccc(Br)o2)c(S(=O)(=O)c2ccccc2)c2nc3ccccc3nc21	76	9	0.2	0.9	-75	83*
COc1ccc(S(=O)(=O)N(CC(=O)N2CCN(c3ccccc3OC)CC2)c2ccccc2)cc1	/	85*	0.1	0.2	/	87*
CCN1CCN(S(=O)(=O)c2cc(C)c(OC)cc2C)CC1	-10	28	1.7	0.7	16	-74
CCOC(=O)c1ccc2ncc(C(=O)OCC)c(NCCCN3CCOCC3)c2c1	/	83*	0.1	0.2	/	88*
O=S(=O)(Nc1ccc(S(=O)(=O)Nc2cccc3ccccc23)cc1)c1ccccc1	-2	83*	0.1	0.2	-2	90*
Nc1nnc(COc2ccc(Br)cc2Br)s1	-9	71*	0.9	0.3	11	6
CC(C)CCN(CCC(C)C)C/C(O)=C(\C#N)c1nc(-c2ccccc2)cs1	-14	12	1	0.9	17	1
CCOC(=O)N1CCN(C(=O)C2CCN(C(=O)c3cc4sccc4n3CC)CC2)CC1	/	-20	1.3	1.2	/	-32
CCOC(=O)c1ccc(NC(=O)COc2ccc(S(=O)(=O)NC(C)CC)cc2)cc1 (centres undefined)	19	22	0.7	0.8	-16	34
CCOC(=O)C1CCCN(C(=O)/C=C/c2cccc([N+](=O)[O-])c2)C1 (centres undefined)	-5	11	1	0.9	6	-2
CCCc1cc(=O)[nH]c(Nc2ccc(O)cc2)n1	-23	16	1	0.8	20	-1
COc1ccc(OC)c(S(=O)(=O)Nc2cnc3ccccc3c2)c1	3	73*	0.8	0.3	-4	24
COc1ccc2nc(NC(=O)Cc3cccs3)sc2c1	-1	33	0.5	0.7	0	49
O=S(=O)(CCOc1ccccc1)c1nc2ccccc2[nH]1	5	73*	0.8	0.3	-7	17
COc1cccc(CNCCc2c[nH]c3ccccc23)c1OCc1ccc(F)cc1	-2	27	0.9	0.7	5	8
CCN(CC)CCNC(=O)c1ccc(Cl)c(S(=O)(=O)N2CCCCCC2)c1	19	-3	0.3	1	-17	72*
SMILES	sEH inhibitor	CYP2C19 inh	CYP2C9 activ	CYP2C19 act	sEH activator	CYP2C9 inh
Cc1ccc(-c2c(C)n([O-])c3c([n+]2=O)CCCCC3)o1	/	19	1	0.8	/	0
Cc1cc(NC(=O)CCC(=O)N(CC(=O)NC2CCCC2)Cc2ccc(F)cc2)no1	-4	12	0.8	0.9	0	19
c1ccc(CC2CCN(C3=Nc4cccc5cccc3c45)CC2)cc1	-3	87*	1	0.1	1	-4
Cc1ccc(N2CC(C(=O)Nc3nnc(C(C)C)s3)CC2=O)cc1 (centres undefined)	-21	2	0.4	1	24	58*
CC1CCc2cc(F)ccc2N1C(=O)c1ccc2c(c1)OCO2 (centres undefined)	2	62*	0.7	0.4	-1	26
CCc1nc(C)cn1S(=O)(=O)c1cc(C)c(OC)cc1C	/	62*	1.1	0.4	/	-14
COc1ccc(CCC(=O)NCCc2cn3c(C)csc3n2)cc1	6	53*	1	0.5	-7	2
CCOC(=O)C1CCCN(S(=O)(=O)c2cn(C)c(=O)n(C)c2=O)C1 (centres undefined)	4	78*	0.8	0.2	-5	16
CCC(C)NC(=O)CSc1nnc(-c2ccoc2C)n1CC1CCCO1 (centres undefined)	-4	4	0.9	1	1	10
O=C(Cn1c(-c2ccccc2)noc1=O)Nc1ccc(S(=O)(=O)N2CCOCC2)cc1	2	23	0.3	0.8	0	73*
Cc1cc(Cl)c(S(=O)(=O)N2CCSCC2)cc1OCC(N)=O	-10	26	3*	0.7	10	-205
N#CC1=C(N)NC(SCC(=O)c2ccc(Cl)cc2)=C(C#N)C12CCCC2	19	100*	0	0	-17	97*
CCOC(=O)CC1ON(C)C(=O)N1c1ccc([N+](=O)[O-])cc1 (centres undefined)	10	98*	0.8	0	-7	20
COc1cc(/C=C(/C(=O)c2cccs2)c2nc3ccccc3[nH]2)cc(OC)c1O	-7	51*	0.1	0.5	7	86*
S=c1[nH]nc(-c2cc3ccccc3o2)n1Cc1ccccc1	-6	/	/	/	9	/
CCNC(=O)CSc1nnc(-c2ccc(OC)cc2)n1CC(C)C	-3	11	0.8	0.9	2	21
CC(=O)NC(NC(C)=O)c1ccc(N(C)C)cc1	2	/	/	/	2	/
CO/N=C(\C)c1ncc(C(F)(F)F)cc1N1CCOCC1	-2	-23	1.3	1.2	2	-28
O=S(=O)(Nc1ccc(S(=O)(=O)N2CCOCC2)cc1)c1ccccc1	14	7	0.5	0.9	-14	46
COc1ccc(C(=O)c2ccc(OC)c3cccc(O)c23)cc1OC	6	50	0.2	0.5	-6	84*
O=C(CCCn1c(=O)[nH]c2cc(Cl)ccc2c1=O)NCCCN1CCCC1	11	8	0.3	0.9	-9	69*
Cc1oc(CC(C)C)cc1C(=O)Nc1ccc(C(=O)O)cc1	-7	-1	1	1	8	2
O=C(Nc1ccncc1)c1cc(F)cc(F)c1	-5	86*	0.6	0.1	6	41
COc1cc(OC)cc(-c2nnc(SCC(=O)N3CCCc4ccccc43)o2)c1	2	92*	0.8	0.1	-1	20

Screening data (PubChem BioAssay)
